# Compounds with a hit are over-represented: about 19% of the library has one in this group of screens.
# TDP1 cell CPT: growth inhibition of DT40 Tdp1-/-;hTDP1 cells with camptothecin (screen for TDP1 inhibitors). chicken DT40 Tdp1-/-;hTDP1 cells + 20 nM CPT, ATP luminescence, 48 h. Potency, µM (top dose mostly 46.2 µM), actives largely listed as inhibitors. hit rate 12% among 420,000; also: nearly all actives have a fitted effect of over 55% in size
#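 Chicken DT40 Tdp1-/- cells complemented with human TDP1, 400 cells/well, exposed to compounds plus 20 nM camptothecin for at least 48 h at 37 C; viability read as ATP content by CellTiter-Glo luminescence.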
# SW480 rerep: inducers of DNA re-replication in SW480 colon cancer cells | SW480 DNA re-replication, Hoechst DNA content imaging, 48 h | Potency, µM (doses to about 46.1 µM), hits mostly activators | hit rate 1.8% among 340,000; also: nearly all actives have a fitted effect of over 55% in size
#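 250 cells/well; 23 nL cpd via pin tool; 48 hr, 37 C, 5% CO2; Hoechst 40 min; imager read of total nuclear intensity, ex 405/em 500-530 nm.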
# DT40 TDP1 no CPT: qHTS for Inhibitors of human tyrosyl-DNA phosphodiesterase 1 (TDP1): qHTS in cells in absence of CPT; DT40 Tdp1-/- hTDP1 cells, no CPT, ATP luminescence, 48 h; Potency, µM (titrated, usually from 46.2 µM), usual class: inhibitors; hit rate 15% among 420,000; also: nearly all actives have a fitted effect of over 55% in size
#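 Readout: luminescence from CellTiter-Glo after 30 min in the dark at RT. Cells: DT40 Tdp1-/- with stable hTDP1, 400/well. Exposure: compounds alone, ≥48 hr, 37 °C.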
# MCF10A rereplic: induces DNA re-replication in MCF 10a normal breast cells | MCF 10A DNA re-replication, Hoechst nuclear intensity, 48 h | Potency, µM (top dose mostly 46.1 µM), most hits filed as activators | hit rate 2.9% among 350,000; also: nearly all actives have a fitted effect of over 50% in size
# Chronic BCR inh: chronic active BCR signaling inhibition; ABC-DLBCL IkBa-CBG/CBR reporter, luminescence ratio, 4 h; hit rate 0.05% among 340,000; Potency, µM (top dose mostly 46.1 µM), actives largely listed as inhibitors; AID 493014; active = well fitted inhibition curve with a large enough effect in the signal ratio, with a control signal flat, not every such curve was filed as active; inconclusive = small, poorly fitted or top-dose-only effect, or effect the other way, or a change in a side signal; the % refers to the signal ratio
#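 Concentration-response series (up to 46 uM) were applied to TMD8 dual-reporter cells for 4 h at 37C with doxycycline. Green/red ratio, after filter-overlap correction, defined %Activity; red signal alone was normalised to basal cells and zero luminescence.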
# IL1B secr inh: inhibitors of inflammasome signaling (IL-1 beta secretion) | THP-1 LPS/ATP IL-1B secretion, AlphaLISA, 16 h; active compounds read low | activity change, % at 57.5 µM | hit rate 4.7% among 360,000 | AID 743279; in the data active = activity change below about -50%; inconclusive = mostly about -30% to -49%
#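 Secreted IL-1B measured by AlphaLISA bead assay after 16 h compound exposure of THP-1 cells; compounds (final up to 57.5 uM) added 1 h before LPS (250 ng/mL) and ATP (1.25 mM) stimulation; lower signal means less secretion.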
# Hits are given with their value; 0 = inactive; ? = inconclusive; - = no result given; [ ] = remark or other dose. Unless noted, calls follow the shape of the dose curve; as a rule, active = well fitted curve in the direction sought with a large enough effect; inconclusive = small, poorly fitted or top-dose-only effect, or another doubt; inactive = no such curve, though single readings can be large; an effect the other way counts as inactive or inconclusive.
SMILES,TDP1 cell CPT,SW480 rerep,DT40 TDP1 no CPT,MCF10A rereplic,Chronic BCR inh,IL1B secr inh
CCN1C[C@@]2(COC)C3[C@@H](OC)[C@H]4[C@@H]1[C@@]3(C1C[C@@]3(O)[C@H](OC(=O)c5ccccc5)C1[C@]4(OC(C)=O)[C@@H](O)[C@H]3OC)[C@@H](OC)C[C@H]2O (some centres not stated),0,0,0,0,-,0
CCOc1cc(/C=N/NC(=O)c2cccs2)ccc1OC(=O)N1CCOCC1,?,0,16µM,0,?,0
CN(C)CCc1c[nH]c2cccc(OP(=O)(O)O)c12,0,-,0,-,-,-
Cc1ccc(NCc2cccn2-c2nnc(N3CCC(C(=O)NCc4ccc(OC(C)C)cc4)CC3)s2)cc1,?,-,18.4µM,-,-,-
CC(C)C[C@H]1C(=O)N2CCC[C@H]2[C@]2(O)O[C@](NC(=O)[C@@H]3C=C4c5cccc6[nH]cc(c56)C[C@H]4N(C)C3)(C(C)C)C(=O)N12,21µM,?,16µM,0,0,0
O=C(COC(=O)c1cccc(O)c1)Nc1ccc(Cl)cc1C(=O)c1ccccc1,?,0,?,0,0,0
CCOC(=O)C1C(=O)N(C)C2(C)CC1c1cc(OC)ccc1O2 (configuration not stated),0,0,0,0,0,0
CCOc1ccc(OCC)c(NC(=O)CN2CCN(c3ccc(C)cc3C)CC2)c1,?,0[9.22 µM],16.4µM,?,0,0
ClC1=C(Cl)C2(Cl)C3C(Cl)C=CC3C1(Cl)C2(Cl)Cl (configuration not stated),?,0,?,0,0,0
C/C(=N\N=C(N)N)c1ccccc1,?,0,18µM,?,0,-
O=C(Oc1ccc(Cl)cc1)N1CCOCC1,?,0,?,0,?,0
CSCCC(c1nnnn1Cc1ccccc1)N1CCC2(CC1)C(=O)NCN2c1ccccc1 (configuration not stated),15µM,-,21µM,-,-,0
CN[C@@H](C)Cc1ccccc1,0,-,0,-,-,-
CC(=O)O[C@H]1C(=O)[C@@]2(C)C([C@H](OC(=O)c3ccccc3)[C@]3(O)C[C@H](O)C(C)=C1C3(C)C)[C@]1(OC(C)=O)CO[C@@H]1C[C@H]2O (some centres not stated),7.3µM,?,5.8µM,0,?,0
Cc1ccc(-n2cc(CNC(C)Cc3cnccn3)c(-c3cccc(C)c3)n2)cc1 (configuration not stated),13µM,?,12µM,?,?,-76
Cc1ccc(O)c(-c2cc(-c3ccc(F)cc3)no2)c1,0,0,0,0,?,0
Cc1cccc(NC(=O)Oc2ccc(Cl)c3cccnc23)c1,12µM,-,5.2µM,-,-,0
CCCCCCOc1ccc(C(=O)n2cnc(N)n2)cc1,0,0,0,23µM,0,0
COC(=O)C1=C(c2ccc(Cl)c(C(F)(F)F)c2)C[C@@H]2CC[C@H]1N2C(=O)NCCOc1ccccc1,?,0,16µM,0,?,-81
CCOC(=O)Nc1ccc2c(c1)N(C(=O)CN(C)C)c1ccccc1CC2,?,0,?,0,0,0
COc1cc(C2c3cc4c(cc3CC3COC(=O)C32)OCO4)cc(OC)c1OC (configuration not stated),0.021µM,?,0.0052µM,6.5µM,?,0
O=C(c1ccccc1)C(CN1CCCC1)c1ccccc1 (configuration not stated),1.8µM,7.3µM,1.6µM,3.3µM,?,-104
CCOc1ccc(CCNC(=O)c2cc3c(-c4cccc(OC)c4)nn(C)c3s2)cc1OCC,?,-,18.4µM,-,-,-
C[C@@]12C(=O)N(Cc3ccco3)CC(=O)N1[C@H]1c3ccccc3OC[C@@H]1[C@@H]2c1ccccc1,?,0,?,0,0,0
O=C(Cn1c(=O)oc2cc(S(=O)(=O)NCc3ccccc3)ccc21)N(CCO)Cc1ccccc1,?,-,15µM,-,?,-
SMILES,TDP1 cell CPT,SW480 rerep,DT40 TDP1 no CPT,MCF10A rereplic,Chronic BCR inh,IL1B secr inh
COc1ccc(-c2cc(-c3ccccc3)[n+](C)c(-c3ccccc3)c2)cc1,1.03µM,?,0.581µM,0,0,-90.3
O=C1NCN(c2ccccc2)C12CCN(C(c1ccnc3ccccc13)c1nnnn1C1CCCCC1)CC2 (configuration not stated),?,-,?,-,-,0
COC(=O)C1=C(c2cc3ccccc3s2)C[C@@H]2CC[C@H]1N2C(=O)NCc1ccccc1,?,0,?,0,-,0
Cc1c(C=C2C(=O)NC(=O)NC2=O)c(=O)n(-c2ccccc2)n1C,0,0,0,0,0,0
C/C=C(\CC)C(=O)NC(N)=O,0,-,0,-,-,-
COC(=O)C1=C(c2ccc(OC(F)(F)F)cc2)C[C@@H]2CC[C@H]1N2C(=O)NCCCOC(C)C,?,0,?,0,?,0
CN(C)N=O,0,0,0,0,0,0
Cc1ccc(S(=O)(=O)N2CCCCC2)cc1NC(=O)CSc1ncnc2ccccc12,26µM,?,18µM,?,?,-97
CCCCCCn1c(=O)c(C(=O)Nc2cccc(C)n2)c(O)c2ccccc21,3.7µM,0,3.7µM,0,0,0
CC1=NN=C(c2ccc(N)cc2)c2cc3c(cc2C1)OCO3,30µM,0,27µM,0,0,0
Cc1ccc(/C=C/C(=O)C2C(=O)c3ccccc3C2=O)cc1,16.4µM,0,?,?,?,0
CCc1ccccc1N1C(=O)N(Cc2ccccc2C)c2ccccc2S1(=O)=O,?,-,16µM,-,0,-
CC(C)c1ccc(C(c2c(O)c3ccccc3oc2=O)c2c(O)c3ccccc3oc2=O)cc1,0,-,?,-,-,0
Cc1c(P(=S)(c2ccccc2)c2ccccc2)[n+]2ccccc2n1C,5.8µM,0,4.1µM,0.73µM,0,0
O=C(NCc1cccnc1)c1ccc(-c2ccc(F)c(F)c2)c2ccoc12,5.8µM,-,4.6µM,-,-,0
Cn1cc(C2=C(c3cn(C4CCN(Cc5ccccn5)CC4)c4ccccc34)C(=O)NC2=O)c2ccccc21,0,-,0,-,-,-
OCCOCCO,0,0,0,?,0,0
CCOC(=O)C1(CCc2ccccc2)CCN(C(C)CSC)CC1 (configuration not stated),?,0,?,0,-,0
COc1ccc([N+](=O)[O-])cc1NC(=O)COC(=O)c1ccccc1C(=O)c1ccccc1,0,0,?,0,0,-52
O=C(Nc1ccc(Cl)c(C(F)(F)F)c1)NC1CC2CCCC(C1)N2Cc1ccccc1 (configuration not stated),18µM,?,13µM,?,0,-106

# Compound activity as filed in PubChem BioAssay.
